According to PubChem BioAssay (Tox21):
Records with an inconclusive call do not appear. Unmarked numbers belong to inactive results. Activity calls are given as the source filed them. The call rests on the fitted dose curve; in most records, active means well fitted cell-killing curve with a large enough effect in the repeat runs; inconclusive means weak or mixed curves; inactive means no such curve, though single readings can be large or run the other way.

Assay: qHTS assay to identify small molecule antagonists of the peroxisome proliferator-activated receptor delta (PPARd) signaling pathway - cell viability counter screen (AID 743213); further: nearly all actives have a fitted effect of over 50% in size
Conditions: PPARd-bla HEK293H viability, CellTiter-Glo luminescence, 17 h; series mostly up to 62 µM
Source text: U.S. Tox21 Program National Center for Advancing Translational Sciences [NCATS] NIH Chemical Genomics Center [NCGC] U.S. Environmental Protection Agency [EPA] National Institutes of Environmental Health Sciences [NIEHS] National Toxicology Program [NTP] U.S. Food and Drug Administration [FDA] Tox21 Assay Overview: The peroxisome proliferator-activated receptors (PPARs) are lipid-activated transcription factors of the nuclear receptor superfamily with three distinct subtypes namely PPAR alpha, PPAR delta (PPARd) and PPAR gamma. All these subtypes heterodimerizes with Retinoid X receptor (RXR) and have different physiological functions. […] To identify the compounds that inhibit PPAR-delta signaling, GeneBLAzer PPAR delta UAS-bla HEK293H cell line (Invitrogen, Carlsbad, CA, USA) containing a beta-lactamase reporter gene under the control of an Upstream Activator Sequence (UAS) was used to screen the Tox21 compound library. The cytotoxicity of the Tox21 compound library against the PPARd-bla cell line was tested in parallel by measuring the cell viability using CellTiter-Glo assay (Promega, Madison, WI) in the same wells.
Tox21 Assay Protocol Summary: PPARd-bla cells were dispensed at 3000 cells/5uL/well in 1536-well black wall/clear bottom plates using a Multidrop Combi (Thermo Fisher Scientific, Waltham, MA) dispenser. After the assay plates were incubated at 37 C and 5% CO2 for 5 h, 23 nL of compounds dissolved in DMSO, positive controls or DMSO only was transferred to the assay plate by a Pintool station (Kalypsys, San Diego, CA), followed by addition of 1ul L165041 (300 nM, final concentration in the wells). The assay plates were incubated at 37 C for 17 h, and then 1 uL of LiveBLAzerTM B/G FRET substrate was added using a Bioraptr Flying Reagent Dispenser (FRD) workstation (Beckman Coulter, Indianapolis, IN, USA). The assay plates were incubated at room temperature for 2 h and fluorescence intensity was measured by an Envision plate reader (PerkinElmer, Shelton, CT). For cell viability readout that measures cytotoxicity, 3 ul/well of CellTiter-Glo reagent was added into the assay plates using a Bioraptr FRD. After 30 min incubation at room temperature, the luminescence intensity in the plates was measured using a ViewLux plate reader (PerkinElmer).
On the % scale 0 is the no-effect control and ±100 the full control effect.

SMILES | outcome | viability change, negative = cytotoxic
O=C(O)c1ccc2c(c1)C(=O)OC2=O | inactive | –
CCN(CC)CCCC(C)Nc1ccnc2cc(Cl)ccc12 (stereo not given) | – | -17.6% [at 6.26 µM]
CCC(O)OCCCOC (stereo not given) | inactive | –
O=C(O)c1cc(C(=O)O)cc(S(=O)(=O)O)c1 | inactive | –
CCCCC(CC)CO (stereo not given) | inactive | –
O=C(O)CCCC[C@@H]1SC[C@@H]2NC(=O)N[C@@H]21 | inactive | –
CN(C)CCC(c1ccccc1)c1ccccn1 (stereo not given) | inactive | –
FC(F)(F)c1ccc(Cl)c(Cl)c1 | inactive | –
C=C(C)C(=O)OCCOCCOCCOC(=O)C(=C)C | inactive | –
CC(C)c1ccc(S(=O)(=O)O)cc1 | inactive | –
CSCCC=O | inactive | –
O=C(O)CCCCCCCCCCC(=O)O | inactive | –
CCC(O)OC(O)CC (stereo not given) | inactive | –
C[C@H]1C[C@@H]2[C@H]([C@@H](O)C[C@@]3(C)[C@H]2CC[C@]3(O)C(=O)CO)[C@@]2(C)C=CC(=O)C=C12 | inactive | –
CC1=CC(=O)NS(=O)(=O)O1 | inactive | –
CCCC(C)=O | inactive | –
COS(C)(=O)=O | inactive | –
CCN(CC)c1ccc(C(=O)c2ccccc2C(=O)O)c(O)c1 | inactive | –
CCCCCCCCC/C=C/CC1CC(=O)OC1=O (stereo not given) | inactive | –
COc1ccc2cc([C@H](C)C(=O)O)ccc2c1 | inactive | –

SMILES | outcome | viability change, negative = cytotoxic
CCCCCCCCCCCCc1ccccc1 | inactive | –
c1ccc2c(c1)ccc1ccccc12 | inactive | –
C=C(C)C(=O)O[C@H]1C[C@@H]2CC[C@@]1(C)C2(C)C | inactive | –
CCCCCCCCCCCCOCCO | inactive | –
CCCCCCCCCCCCCCCO | inactive | –
O=C(CC(C(=O)OC1CCCCC1)S(=O)(=O)O)OC1CCCCC1 (stereo not given) | inactive | –
Cc1cccnc1 | inactive | –
O=S(=O)(O)c1ccc2ccccc2c1 | inactive | –
ON=C1CCCCC1 | inactive | –
OCC(CO)(CBr)CBr | inactive | –
CCCCCCCCCCCCS | inactive | –
OCc1cccnc1 | inactive | –
CC(=O)CC(=O)Nc1ccccc1 | inactive | –
O=C(O)CC(C(=O)O)C(CC(=O)O)C(=O)O (stereo not given) | inactive | –
CCCCCCCCCC | inactive | –
O=C(O)c1cc(O)c(O)c(O)c1 | inactive | –
CCCCN(CCCC)CCCC | inactive | –
CC(C)(C)[C@@H](O)[C@@H](Cc1ccc(Cl)cc1)n1cncn1 | inactive | –
O=C(O)[C@H](O)[C@@H](O)[C@H](O)[C@H](O)CO | inactive | –
C[C@H]1C[C@H]2[C@@H]3CCC4=CC(=O)C=C[C@]4(C)[C@@]3(F)[C@@H](O)C[C@]2(C)[C@@]1(O)C(=O)CO | inactive | –
